Test results published in PubChem BioAssay (NCATS).
Results filed as inconclusive are left out. The source made the active and inactive calls. Calls follow the shape of the full dose curve.

Columns and labels:
[1] = Primary qHTS for inhibitors of SARS-S pseudo-typed particle cell entry (AID 1479145); conditions: outcome: dose series up to 57.1 µM unless noted; also: series mostly up to about 57 µM; % is scaled to controls: 0 for no effect and ±100 for the full control effect; nearly all actives have a fitted effect of over 45% in size
[2] = Primary qHTS for Huh7 cytotoxicity: counterscreen for inhibitors of MERS-S pseudotyped particle cell entry (AID 1479147); conditions: outcome: dose series up to 57.1 µM unless noted
[3] = Primary qHTS for inhibitors of MERS-S pseudo-typed particle cell entry (AID 1479149); conditions: outcome: dose series up to 57.1 µM unless noted; also: nearly all actives have a fitted effect of over 60% in size; as to activity change, negative = inhibition: series mostly up to about 57 µM; % is scaled to controls: 0 for no effect and ±100 for the full control effect
[4] = Primary qHTS for Vero E6 cytotoxicity: counterscreen for inhibitors of SARS-S pseudo-typed particle cell entry (AID 1479150)

CC[N+](C)(CC)CCOC(=O)C(O)(c1ccccc1)c1ccccc1
inactive: outcome [1] | outcome [2] | outcome [3] | Potency [4]

CCOc1ccc2c3c1O[C@H]1[C@@H](O)C=C[C@H]4[C@@H](C2)N(C)CC[C@@]341
inactive: outcome [2] | outcome [3] | Potency [4]

C[C@]12CC[C@H]3[C@@H](CCC4=C(O)C(=O)CC[C@@H]43)[C@@H]1CC[C@@H]2OC(=O)CCC1CCCC1
inactive: outcome [2] | outcome [3] | Potency [4]

CCC(=O)O[C@@](Cc1ccccc1)(c1ccccc1)[C@@H](C)CN(C)C
inactive: outcome [2] | outcome [3] | Potency [4]

CC(N)Cc1ccc(O)cc1 (stereo not given)
inactive: outcome [1] | outcome [2] | outcome [3] | Potency [4]

CCNC1(c2cccs2)CCCCC1=O (stereo not given)
inactive: outcome [1] | outcome [2] | outcome [3] | Potency [4]

O=P(O)(O)C(Cl)(Cl)P(=O)(O)O
inactive: activity change, negative = inhibition [1] -10.6% [at 5.34 µM] | outcome [2] inactive [at 5.34 µM] | outcome [3] inactive [at 5.34 µM] | outcome [4] inactive [at 5.34 µM]
